A selection: hits, their analogues and other compounds. The true share with any hit is near 22%.
CYP2C9 inhib – human CYP2C9 inhibition; P11712; CYP2C9 Supersomes, luciferin-H conversion, luminescence; inhibition, % at 5 µM; 20% of 96,000 active; AID 777;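 active = blocking of liver enzyme CYP2C9 beyond about 50% at 5 µM, limit read from the data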
Target sequence (P11712 whole entry, looked up): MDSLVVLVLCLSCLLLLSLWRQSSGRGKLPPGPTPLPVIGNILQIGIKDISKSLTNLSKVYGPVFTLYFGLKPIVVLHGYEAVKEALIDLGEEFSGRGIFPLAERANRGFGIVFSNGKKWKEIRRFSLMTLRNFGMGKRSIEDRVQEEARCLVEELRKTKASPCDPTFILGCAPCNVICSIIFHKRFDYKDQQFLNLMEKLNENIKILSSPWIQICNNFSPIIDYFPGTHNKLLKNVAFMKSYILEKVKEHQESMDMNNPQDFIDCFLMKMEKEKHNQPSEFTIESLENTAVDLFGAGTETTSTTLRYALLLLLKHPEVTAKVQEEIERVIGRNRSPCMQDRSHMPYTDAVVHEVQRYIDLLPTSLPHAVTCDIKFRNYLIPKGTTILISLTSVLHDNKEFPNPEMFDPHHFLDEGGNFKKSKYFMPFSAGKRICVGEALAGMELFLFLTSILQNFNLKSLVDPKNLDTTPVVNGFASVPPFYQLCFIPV
CYP2C9 act – activators of human CYP2C9; P11712; recombinant CYP2C9, luciferin-H conversion, luminescence; hits give high values; factor 1 = untreated enzyme, 0 = blocked; activation factor at 5 µM; 1.4% of 96,000 active; AID 1024;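 active = activation factor of 2 or more for CYP2C9 at a 5 µM dose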;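 also: 0 = sulfaphenazole-blocked wells and 1 = vehicle-only wells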
CYP2C19 inhib – blocks human cytochrome P450 2C19; P33261; CYP2C19 Supersomes, luciferin-H EGE luminescence, 30 min; inhibition, % at 5 µM; 21% of 96,000 active;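 active = CYP2C19 inhibition above a set limit at 5 µM in the primary screen, cut at about 50% in these data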;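 also: plate controls were negative control wells for no effect and 2.5 mM tranylcypromine positive control for full effect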
CYP2C19 activ – cytochrome P450 2C19 (human) activation. 96,000 tested, under 10 active. activation factor at 5 µM. recombinant CYP2C19, luciferin-H EGE luminescence; hits give high values; 0 = fully inhibited enzyme, 1 = untreated enzyme;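 active = activation factor of at least 2 at 5 µM in the primary screen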;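 also: 0 = wells with 2.5 mM tranylcypromine and 1 = vehicle-only wells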
Measles CPE – protection of cells from measles virus; Measles virus-infected cells, CPE protection, absorbance; protection (pct of control), % at 4 µM; 1.5% of 140,000 active; in the data active = protection mostly above about 24%, no sharp cut-off; inactive = mostly below about 26%
The depositor's hits bear a star; . = not tested or not shown.

SMILES	CYP2C9 inhib	CYP2C9 act	CYP2C19 inhib	CYP2C19 activ	Measles CPE
C=CCn1cc([N+](=O)[O-])nc1C	.	.	.	.	4
Cc1ccc2nc(SC(C)C(=O)N3CCCC3)[nH]c2c1 (configuration not stated)	.	.	.	.	8
CCCn1nnnc1NCc1ccccc1OCc1ccc(F)cc1	89*	0.1	88*	0.1	3
CCOC(=O)C1CCN(C(=O)CCc2ccccc2)CC1	46	0.5	71*	0.3	3
Cc1cc([N+](=O)[O-])cnc1NC(C)c1ccccc1 (configuration not stated)	50	0.5	65*	0.4	10
CCOC(=O)c1c(C)[nH]c(C(=O)COC(=O)COc2ccc(OC)cc2)c1C	.	.	.	.	10
COc1nc2ccccc2c(=O)n1OCC(C)C	19	0.8	82*	0.2	8
CC(=O)c1c(C)[nH]c(C(=O)CSc2nnc3ccccn23)c1C	.	.	.	.	3
C=CCCc1ccc(C#N)c(SCc2c(C(=O)OCC)c3cc(OC(C)=O)c(Br)cc3n2C)n1	.	.	.	.	6
COC(=O)CN(c1nc(C)c(Br)c(OC)n1)S(=O)(=O)c1ccc(C)cc1	89*	0.1	90*	0.1	3
COc1ccccc1-n1c(SCC(=O)O)nnc1-c1ccc(S(=O)(=O)N2CCCCC2)cc1	48	0.5	19	0.8	6
CCOc1ccc(NC(=O)C2=C(C)C(=O)OC23CCC(C)CC3)cc1 (configuration not stated)	69*	0.3	90*	0.1	7
CN(C)c1ccc(C2OC(=O)C(C)(C)C(=O)C2(C)C)cc1 (configuration not stated)	1	1	14	0.9	13
CCOC(=O)COc1ccc(S(=O)(=O)N2CCN(c3ccccc3)CC2)cc1	.	.	.	.	5
Cc1cc(-c2ccccc2)n(-c2cc(N/N=C/c3ccccc3O)ncn2)n1	.	.	.	.	6
COc1ccc(C(=O)Cc2ccc3c(c2)OCO3)c(O)c1	.	.	.	.	16
CC12CCC(C(=O)N3CCN(C(c4ccccc4)c4ccccc4)CC3)(OC1=O)C2(C)C (configuration not stated)	86*	0.1	48	0.5	34*
Cc1cc(C)c(NC(=O)C(C)Sc2nnc(-c3ccco3)n2-c2ccccc2)c(C)c1 (configuration not stated)	66*	0.3	90*	0.1	25
Cc1cccc(C)c1OCc1n[nH]c(=S)o1	.	.	.	.	8
CCCn1nnc(NC(=O)c2cc(Br)cc(Br)c2OC)n1	27	0.7	83*	0.2	16
CCn1c(C)csc1=NC(=O)c1ccccc1O	14	0.9	40	0.6	16
COc1ccc(OC)c(NC(=O)CC2C(=O)NCCN2C(=O)Nc2cccc(Cl)c2)c1 (configuration not stated)	72*	0.3	41	0.6	3
CN(CCO)c1ncnc2nc[nH]c12	.	.	.	.	4
Cc1cccc(N2CCN(S(=O)(=O)c3cnc[nH]3)CC2)c1C	97*	0	98*	0	-1
COc1cccc(C2CC(c3ccccc3Cl)n3nnnc3N2)c1 (configuration not stated)	89*	0.1	100*	0	2
SMILES	CYP2C9 inhib	CYP2C9 act	CYP2C19 inhib	CYP2C19 activ	Measles CPE
Cc1nn(C(C)(C)C)c(OC(=O)c2ccc(Br)o2)c1Sc1ccccc1	12	0.9	74*	0.3	4
O=C(CCN1C(=O)C2C3C=CC(C3)C2C1=O)NCc1cccnc1 (configuration not stated)	-8	1.1	98*	0	22
CCN(CC(=O)Nc1ccc(S(N)(=O)=O)cc1)S(=O)(=O)c1cc(C)ccc1OC	97*	0	-5	1.1	9
Cc1ccc(C(=O)c2ccccc2C(=O)OCC(=O)NCCc2ccccc2)cc1	.	.	.	.	23
COc1cccc(C2CC(=O)N3CN(c4ccccc4F)CSC3=C2C#N)c1 (configuration not stated)	84*	0.2	68*	0.3	4
COC(=O)c1ccc(CSc2nc(C(F)(F)F)c3c(c2C#N)CCC3)o1	6	0.9	78*	0.2	14
O=C1c2ccccc2S(=O)(=O)N1Cc1nc2ccccc2s1	40	0.6	86*	0.1	7
O=C(O)CC1(Cc2nc(-c3cccs3)no2)CCCC1	4	1	-5	1.1	10
Clc1ccc(CSc2nnc(-c3c[nH]c4ccccc34)o2)cc1	20	0.8	5	1	28
CC(C)[C@H](NC(=O)c1ccccc1)C(=O)OCC(=O)c1ccc2c(c1)NC(=O)CO2	40	0.6	52*	0.5	19
CC(C)(C)c1ccc(C(=O)NCCCN2CCN(CCCNC(=O)c3ccc(C(C)(C)C)cc3)CC2)cc1	.	.	.	.	11
O=C(CSc1nnnn1C1CCCC1)Nc1ccc(F)cc1	10	0.9	31	0.7	4
CCOC(=O)N1CCC2(CC1)CC(=O)c1c(ccc3oc(C(=O)O)c(C)c13)O2	47	0.5	-6	1.1	28
CCCc1cc(=O)[nH]c(SCC(=O)c2cc(C)n(C(C)COC)c2C)n1 (configuration not stated)	.	.	.	.	45*
